Measured values as given in PubChem BioAssay.
Active and inactive are the calls of the source.

What was measured:
Albumin (Bos taurus) = Albumin (Bos taurus) (UniProt P02769); experiment: bovine serum albumin binders on microarray, profiling panel, artefact control for SMM control protein annotation, biochemical, small-molecule microarray, Alexa647 label, 635/667 nm fluorescence (AID 1118); conditions: BSA-A647 binding, fluorescence 635 nm, higher = more signal;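 also: score merges 667 nm emission intensity and signal-to-noise per printed compound spot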
Chain of Albumin (Bos taurus) (P02769 whole entry, looked up): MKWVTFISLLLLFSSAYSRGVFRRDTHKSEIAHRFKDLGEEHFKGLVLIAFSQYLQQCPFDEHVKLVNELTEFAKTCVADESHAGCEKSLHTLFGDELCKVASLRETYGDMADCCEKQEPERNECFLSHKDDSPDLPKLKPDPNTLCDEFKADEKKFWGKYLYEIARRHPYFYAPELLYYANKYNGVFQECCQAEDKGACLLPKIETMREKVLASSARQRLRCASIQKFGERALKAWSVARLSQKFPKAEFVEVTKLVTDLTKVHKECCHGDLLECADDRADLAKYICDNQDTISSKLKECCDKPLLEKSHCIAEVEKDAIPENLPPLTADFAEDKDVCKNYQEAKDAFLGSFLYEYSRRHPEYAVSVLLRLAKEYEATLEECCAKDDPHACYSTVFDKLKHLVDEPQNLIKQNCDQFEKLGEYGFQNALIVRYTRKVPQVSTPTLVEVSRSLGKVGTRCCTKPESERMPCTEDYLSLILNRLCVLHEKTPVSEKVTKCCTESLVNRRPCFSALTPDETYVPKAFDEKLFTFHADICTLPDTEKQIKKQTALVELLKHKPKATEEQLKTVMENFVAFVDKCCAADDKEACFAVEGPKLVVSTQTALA

[1] = small-molecule microarray binders of probe aXIP, primary screen, biochemical, NeuroSMM set, 635/667 nm fluorescence (AID 1119); conditions: higher = more signal, called active from +8 up or from −8 down;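 also: probe is the protein aXip251-270 applied at 1 µg/mL to compound-printed slides; binding of probe to printed compounds measured as 667 nm fluorescence plus signal to noise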
[2] = small-molecule binders of probe aNOTCH3, primary screen, biochemical, small-molecule microarray, 635/667 nm fluorescence (AID 1120); conditions: higher = more signal;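 also: probe is a biotin-tagged antibody raised against NOTCH3 rather than NOTCH3 protein; score merges spot fluorescence near 667 nm with spot signal to noise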
[3] = small-molecule binders of probe aNOTCH2, primary screen, biochemical, small-molecule microarray, 635/667 nm fluorescence (AID 1121); conditions: higher = more signal;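 also: score merges feature fluorescence read at 667 nm with its signal to noise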
[4] = target: Carbonic anhydrase 2 (Homo sapiens) (UniProt P00918); experiment: CAII small-molecule binders, profiling panel, biochemical, small-molecule microarray, Alexa647-labelled CAII (AID 1122); conditions: CAII-A647 binding fluorescence, higher = more signal
[5] = COS7 lysate on small-molecule microarray, probe aHis, 635 nm (AID 1123); conditions: COS7 cell lysate, fluorescence, higher = more signal;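 also: z-score combines 667nm fluorescence intensity with signal-to-noise per printed compound spot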
[6] = compound binding in COS7 lysate, probe aLAP1, primary screen, cell lysate, small-molecule microarray (AID 1124); conditions: probe aLAP1, fluorescence, higher = more signal;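 also: lysate comes from COS7 cells expressing LAP1 and is applied at 0.3 µg/mL; score merges spot fluorescence near 667 nm with signal-to-noise over triplicate slides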
Sam68 (KHDRBS1) = experiment: Sam68 small-molecule binders, primary screen, biochemical, small-molecule microarray, 635 nm fluorescence (AID 1125); conditions: small-molecule microarray binding, higher = more signal;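 also: score merges 667 nm channel intensity with signal to noise over triplicate slides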
[7] = test system: Chordin-like protein 2 (CHRDL2); experiment: CHRDL2 small-molecule binders, primary screen, biochemical, small-molecule microarray, 635 nm fluorescence (AID 1126); conditions: small-molecule microarray binding, fluorescence 635 nm; higher = more signal;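 also: printed compound slides probed with Chrdl2 protein at 4 µg/mL for 1 h at 4 C; score merges 667 nm emission intensity with signal to noise over three replicate slides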
[8] = target: Concanavalin-A (Canavalia ensiformis) (UniProt P02866); experiment: ConA small-molecule binders, primary screen, artefact control for SMM control protein annotation, biochemical, small-molecule microarray, Alexa647 label, 635 nm (AID 1127); conditions: ConA-A647 binding fluorescence, higher = more signal;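 also: z combines 667 nm emission intensity with signal-to-noise across three replicate slides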
Chain of Concanavalin-A (Canavalia ensiformis) (P02866 whole entry, looked up): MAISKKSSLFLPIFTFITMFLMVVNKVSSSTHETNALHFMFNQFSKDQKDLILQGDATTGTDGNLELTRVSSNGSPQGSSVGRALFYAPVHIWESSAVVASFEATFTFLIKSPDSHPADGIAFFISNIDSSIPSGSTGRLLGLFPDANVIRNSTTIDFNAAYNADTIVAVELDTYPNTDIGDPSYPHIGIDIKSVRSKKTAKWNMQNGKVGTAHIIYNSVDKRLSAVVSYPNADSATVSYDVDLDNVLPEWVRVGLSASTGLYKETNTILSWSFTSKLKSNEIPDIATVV

[9] = anti-His antibody binders, primary screen, artefact control for SMM control protein annotation, biochemical, small-molecule microarray, 635 nm fluorescence (AID 1128); conditions: anti-His Alexa647 antibody binding, higher = more signal;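 also: score merges feature fluorescence with signal-to-noise for each printed compound spot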
[10] = test system: Human papillomavirus type 1a E7 protein (residues 1-88); experiment: HPV1a E7 small-molecule binders, primary screen, biochemical, small-molecule microarray, residues 1-88, 635 nm (AID 1129); conditions: small-molecule microarray binding, fluorescence 635 nm; higher = more signal
[11] = target: Focal adhesion kinase 1 (Homo sapiens) (UniProt Q05397); experiment: small-molecule microarray binders of FAK, primary screen, biochemical, 635/667 nm fluorescence, BSA, DTT (AID 1130); conditions: PTK2 binding, 635 nm fluorescence, higher = more signal;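 also: composite of spot emission at 667 nm and signal to noise over triplicate slides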
Chain of Focal adhesion kinase 1 (Homo sapiens) (Q05397 whole entry, looked up): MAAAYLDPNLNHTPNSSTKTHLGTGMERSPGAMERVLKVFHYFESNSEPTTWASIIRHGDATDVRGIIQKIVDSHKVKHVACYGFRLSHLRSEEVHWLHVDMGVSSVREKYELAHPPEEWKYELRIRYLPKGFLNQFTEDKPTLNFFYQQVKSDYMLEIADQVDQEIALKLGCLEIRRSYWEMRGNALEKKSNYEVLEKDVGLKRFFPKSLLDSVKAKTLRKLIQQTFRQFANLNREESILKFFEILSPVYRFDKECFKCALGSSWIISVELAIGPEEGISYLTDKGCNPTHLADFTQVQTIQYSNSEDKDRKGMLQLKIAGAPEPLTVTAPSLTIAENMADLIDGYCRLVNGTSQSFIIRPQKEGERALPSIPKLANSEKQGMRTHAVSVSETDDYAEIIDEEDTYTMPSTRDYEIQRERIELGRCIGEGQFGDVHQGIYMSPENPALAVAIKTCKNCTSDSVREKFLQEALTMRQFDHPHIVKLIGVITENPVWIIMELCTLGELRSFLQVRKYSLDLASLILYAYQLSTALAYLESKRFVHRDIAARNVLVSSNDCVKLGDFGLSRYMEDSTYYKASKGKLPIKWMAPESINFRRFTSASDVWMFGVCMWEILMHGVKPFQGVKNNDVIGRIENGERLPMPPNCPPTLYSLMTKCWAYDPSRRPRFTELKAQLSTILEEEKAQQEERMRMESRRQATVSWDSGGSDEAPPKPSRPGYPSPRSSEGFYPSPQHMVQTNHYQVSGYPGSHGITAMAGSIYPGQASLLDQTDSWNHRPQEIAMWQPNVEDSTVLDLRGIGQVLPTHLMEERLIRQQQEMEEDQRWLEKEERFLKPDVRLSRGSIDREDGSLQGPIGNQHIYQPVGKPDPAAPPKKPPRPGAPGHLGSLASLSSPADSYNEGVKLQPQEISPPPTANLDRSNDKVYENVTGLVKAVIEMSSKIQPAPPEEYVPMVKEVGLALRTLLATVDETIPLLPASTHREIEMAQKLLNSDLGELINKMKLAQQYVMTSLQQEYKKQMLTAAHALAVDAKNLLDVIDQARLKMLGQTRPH

[12] = test system: Fibrinogen (Alexa647-labelled); experiment: fibrinogen binders on compound microarrays, profiling panel, artefact control for SMM control-protein annotation, biochemical, small-molecule microarray, 635/667 nm fluorescence (AID 1131); conditions: fibrinogen-A647 binding fluorescence, higher = more signal;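 also: z-score merges 667 nm fluorescence with per-spot signal-to-noise over triplicate slides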
[13] = target: Follistatin (Homo sapiens) (UniProt P19883); experiment: follistatin binders on small-molecule microarrays, primary screen, biochemical, small-molecule microarray, 635/667 nm fluorescence (AID 1132); conditions: FST binding, 635 nm fluorescence, higher = more signal
Chain of Follistatin (Homo sapiens) (P19883 whole entry, looked up): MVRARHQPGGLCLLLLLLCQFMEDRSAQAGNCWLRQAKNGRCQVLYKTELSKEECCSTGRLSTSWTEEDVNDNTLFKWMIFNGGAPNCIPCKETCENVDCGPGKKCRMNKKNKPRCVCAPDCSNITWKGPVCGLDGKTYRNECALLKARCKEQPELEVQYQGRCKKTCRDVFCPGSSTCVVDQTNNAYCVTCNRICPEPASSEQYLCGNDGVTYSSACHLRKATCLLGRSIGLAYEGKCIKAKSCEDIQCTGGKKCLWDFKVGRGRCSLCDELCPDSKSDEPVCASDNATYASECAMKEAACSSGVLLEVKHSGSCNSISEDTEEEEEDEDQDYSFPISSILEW

[14] = target: Fibroblast growth factor 2 (Homo sapiens) (UniProt P09038); experiment: FGF2 binders on small-molecule microarrays, primary screen, biochemical, small-molecule microarray, 635/667 nm fluorescence (AID 1133); conditions: small-molecule microarray binding, FGF2, fluorescence 635/667; higher = more signal
Chain of Fibroblast growth factor 2 (Homo sapiens) (P09038 whole entry, looked up): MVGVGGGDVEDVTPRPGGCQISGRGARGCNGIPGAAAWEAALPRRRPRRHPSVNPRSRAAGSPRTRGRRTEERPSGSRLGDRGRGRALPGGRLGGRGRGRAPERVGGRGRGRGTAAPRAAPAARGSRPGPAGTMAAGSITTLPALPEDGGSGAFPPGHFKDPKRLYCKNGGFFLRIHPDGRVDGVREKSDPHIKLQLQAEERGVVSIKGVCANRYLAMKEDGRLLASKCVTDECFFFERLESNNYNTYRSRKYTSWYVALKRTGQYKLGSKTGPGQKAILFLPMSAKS

[15] = mitochondrial membrane potential change in A549 cells, profiling panel, cell-based, JC-1 fluorescence, basal, 24 h, 100 nL (AID 1138); conditions: higher = more signal;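 also: A549 lung adenocarcinoma cells under basal conditions with no added stimulus; test concentration not given here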
Lefty1 = Lefty1 binders on small-molecule microarrays, primary screen, biochemical, small-molecule microarray, 635/667 nm fluorescence (AID 1139); conditions: small-molecule microarray binding, fluorescence 635/667; higher = more signal
[16] = test system: wheat germ agglutinin (Triticum aestivum), Alexa647-labelled; experiment: wheat germ agglutinin binders on compound microarrays, profiling panel, artefact control for SMM control-protein annotation, biochemical, small-molecule microarray, 635/667 nm fluorescence (AID 1140); conditions: WGA-A647 binding, 635 nm fluorescence, higher = more signal;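 also: score merges 667 nm feature emission with signal to noise over triplicate slides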
[17] = target: Luciferin 4-monooxygenase (Photinus pyralis) (UniProt P08659); experiment: firefly luciferase enzyme inhibitors, primary screen, biochemical, luminescence, purified enzyme, 2006 set (AID 1141); conditions: SteadyGlo luminescence, 30 min, higher = more signal, called active from +8 up or from −8 down;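 also: cell-free assay with purified firefly luciferase at 100 ng per well in PBS; test concentration not given here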
Chain of Luciferin 4-monooxygenase (Photinus pyralis) (P08659 whole entry, looked up): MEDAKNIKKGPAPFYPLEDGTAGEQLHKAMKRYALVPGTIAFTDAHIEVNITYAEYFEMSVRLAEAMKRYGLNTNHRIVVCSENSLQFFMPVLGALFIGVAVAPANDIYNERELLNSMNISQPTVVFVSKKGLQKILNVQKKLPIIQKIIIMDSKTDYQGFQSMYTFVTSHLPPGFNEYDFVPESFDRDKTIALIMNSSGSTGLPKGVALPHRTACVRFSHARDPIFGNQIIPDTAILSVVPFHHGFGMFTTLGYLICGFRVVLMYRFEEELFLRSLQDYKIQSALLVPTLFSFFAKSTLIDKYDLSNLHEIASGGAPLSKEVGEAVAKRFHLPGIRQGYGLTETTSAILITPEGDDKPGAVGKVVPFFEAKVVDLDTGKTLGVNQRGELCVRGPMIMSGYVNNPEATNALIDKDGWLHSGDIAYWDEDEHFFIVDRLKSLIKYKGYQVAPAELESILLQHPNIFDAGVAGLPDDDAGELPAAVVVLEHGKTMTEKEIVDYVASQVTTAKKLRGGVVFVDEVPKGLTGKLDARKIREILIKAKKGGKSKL

SMILES	composite z-score (Albumin (Bos taurus))	composite Z-score [1]	composite z-score [2]	composite z-score [3]	composite z-score [4]	composite z-score [5]	composite z-score [6]	composite z-score (Sam68 (KHDRBS1))	composite z-score [7]	composite z-score [8]	composite z-score [9]	composite z-score [10]	composite z-score [11]	composite z-score [12]	composite z-score [13]	composite z-score [14]	z-score [15]	composite z-score (Lefty1)	composite z-score [16]	z-score [17]
CCOC(=O)NN=C1C[C@@H](O)[C@@H](O)[C@@H]2[C@@H]3C(=O)N([C@@H](C)c4ccccc4)C(=O)[C@@H]3CC[C@@H]12	-0.899	-0.491 (inactive)	0.119	-0.0968	-0.0526	-0.374	0.129	1.23	1.02	-1.09	-0.43	0.0085	0.692	0.897	1.28	0.642	-0.337	1.3	0.193	0.685 (inactive)
CCOC(=O)C1=NO[C@]2(C=C(Br)C3(OCCCO3)[C@H]3O[C@H]32)C1	0.653	-0.455 (inactive)	-0.239	-0.0907	0.114	-0.263	-0.157	-0.638	-0.31	-0.586	-0.765	-0.57	-0.428	0.185	-0.599	-0.285	-0.242	-0.168	0.513	0.163 (inactive)
CCN1C(=O)[C@H]2[C@H]3[C@H](O)[C@H](O)CC(=NOCC(C)C)[C@@H]3CC[C@H]2C1=O	0.612	-0.0562 (inactive)	0.179	-0.126	0.459	1.1	-0.202	1.3	0.72	0.0131	0.768	1.04	0.627	0.231	0.84	0.0017	-0.753	0.625	-0.0157	0.887 (inactive)
O=C1CCCC=C1C(O)CCCCBr (stereo not given)	0.956	1.36 (inactive)	0.0242	0.0377	0.778	1.1	-0.101	0.381	0.0069	1.09	3.06	0.466	-0.0308	0.798	1.01	0.306	1.04	0.564	1.28	-1.97 (inactive)
CCOC(=O)CCN1C(=O)[C@H]2[C@H]3[C@H](O)[C@H](O)CC(=NOCC(C)C)[C@H]3CC[C@H]2C1=O	0.345	0.636 (inactive)	-0.0377	-0.14	-0.278	0.163	0.528	-0.353	0.433	0.0589	-0.0537	-0.204	-0.0454	0.416	-0.143	-0.0435	0.46	-0.0892	0.293	-0.562 (inactive)
CCOC(=O)[C@H](Cc1ccccc1)NC(=O)CCC1CC(OC(=O)NCCc2ccc(F)cc2)CC2(CCCC(COC(=O)NCCCN3CCCC3=O)O2)O1 (stereo not given in full)	0.468	0.0773 (inactive)	0.0479	-0.078	0.0851	0.776	0.129	1.29	0.294	1.1	0.688	0.902	0.494	0.552	0.578	0.37	0.837	0.461	0.374	-0.241 (inactive)
CC(CCN1CCCCc2nc(C)c(C)cc21)=NO[C@@H](C)c1cn([C@H](CO)Cc2ccccc2)nn1	0.779	0.364 (inactive)	0.0833	-0.14	0.464	-0.01	-0.248	0.719	0.953	0.249	1.67	0.285	0.321	0.624	0.915	0.545	0.868	0.828	-0.101	0.175 (inactive)
CC(C)(C)N1C(=O)[C@H]2[C@H]3[C@H](O)[C@H](O)CC(=O)[C@@H]3CC[C@H]2C1=O	0.061	0.302 (inactive)	-0.0918	0.0811	0.113	0.113	0.102	0.0236	0.265	0.395	-0.0303	0.237	-0.0066	-0.642	0.539	1.08	-0.662	0.49	0.138	0.166 (inactive)
CO[C@H]1COC(=O)CC=C[C@H](C)[C@@H](OC)COC(=O)[C@H](C)COC(=O)CC=C[C@@H]1C	-1.2	0.559 (inactive)	0.0306	-0.133	-0.425	-0.552	0.975	-0.106	1.43	-0.55	0.487	-0.759	-0.309	-0.899	1.36	1.36	1.13	1.12	-0.844	-0.913 (inactive)
CCOC(=O)NN=C1C[C@@H](O)[C@@H](O)[C@@H]2[C@@H]3C(=O)N([C@@H](C)c4ccccc4)C(=O)[C@@H]3CC[C@H]12	0.0904	-0.36 (inactive)	-0.0647	-0.0424	-0.119	-0.156	-0.111	0.338	0.183	0.297	0.236	0.416	-0.35	0.65	0.285	0.166	-0.877	0.246	0.152	0.846 (inactive)
COC(=O)[C@H](C)NC(=O)CCC1CC(OC(=O)NCc2ccc3c(c2)OCO3)CC2(CCCC(COC(=O)NCC(c3ccccc3)c3ccccc3)O2)O1 (stereo not given in full)	0.409	0.265 (inactive)	0.0159	-0.123	0.478	1.29	0.165	1.29	0.738	1.12	1.31	1.22	0.136	0.925	0.986	0.903	-1.35	1.25	0.31	0.834 (inactive)
